Source: PubChem BioAssay
The source made the active and inactive calls.

Tests used:
[1] = small molecules captured by biotinylated probe aFSTL3 – biochemical, small-molecule microarray, fluorescence 635/667, stem cell growth factor project, primary screen (AID 1064); conditions: higher = more signal;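 note: measures binding of the biotinylated anti-FSTL3 antibody to printed compounds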
[2] = binders from COS7 lysate, DM2A8 probe, primary screen, torsin A project, cell lysate, small-molecule microarray, fluorescence 635/667 (AID 1065); conditions: higher = more signal, COS7 lysate expressing mutant human TOR1A
[3] = small molecules captured by biotinylated probe aFGF2 – biochemical, small-molecule microarray, fluorescence 635/667, stem cell growth factor project, primary screen (AID 1067); conditions: higher = more signal;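 note: measures binding of biotinylated aFGF2 protein to printed compounds on slides; z-score merges feature fluorescence and signal-to-noise across triplicate slides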
[4] = small molecules captured by biotinylated probe aFGF10 – biochemical, small-molecule microarray, fluorescence 635/667, stem cell growth factor project, primary screen (AID 1071); conditions: higher = more signal;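 note: score merges 667 nm spot intensity and signal to noise from triplicate slides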
[5] = target: Neurogenic locus notch homolog protein 2 (Homo sapiens) (UniProt Q04721); test: small molecules binding Notch2 protein – biochemical, small-molecule microarray, 635 nm fluorescence, stem cell growth factors, primary screen (AID 1073); conditions: higher = more signal
Chain of Neurogenic locus notch homolog protein 2 (Homo sapiens) (Q04721 whole entry, looked up, canonical isoform): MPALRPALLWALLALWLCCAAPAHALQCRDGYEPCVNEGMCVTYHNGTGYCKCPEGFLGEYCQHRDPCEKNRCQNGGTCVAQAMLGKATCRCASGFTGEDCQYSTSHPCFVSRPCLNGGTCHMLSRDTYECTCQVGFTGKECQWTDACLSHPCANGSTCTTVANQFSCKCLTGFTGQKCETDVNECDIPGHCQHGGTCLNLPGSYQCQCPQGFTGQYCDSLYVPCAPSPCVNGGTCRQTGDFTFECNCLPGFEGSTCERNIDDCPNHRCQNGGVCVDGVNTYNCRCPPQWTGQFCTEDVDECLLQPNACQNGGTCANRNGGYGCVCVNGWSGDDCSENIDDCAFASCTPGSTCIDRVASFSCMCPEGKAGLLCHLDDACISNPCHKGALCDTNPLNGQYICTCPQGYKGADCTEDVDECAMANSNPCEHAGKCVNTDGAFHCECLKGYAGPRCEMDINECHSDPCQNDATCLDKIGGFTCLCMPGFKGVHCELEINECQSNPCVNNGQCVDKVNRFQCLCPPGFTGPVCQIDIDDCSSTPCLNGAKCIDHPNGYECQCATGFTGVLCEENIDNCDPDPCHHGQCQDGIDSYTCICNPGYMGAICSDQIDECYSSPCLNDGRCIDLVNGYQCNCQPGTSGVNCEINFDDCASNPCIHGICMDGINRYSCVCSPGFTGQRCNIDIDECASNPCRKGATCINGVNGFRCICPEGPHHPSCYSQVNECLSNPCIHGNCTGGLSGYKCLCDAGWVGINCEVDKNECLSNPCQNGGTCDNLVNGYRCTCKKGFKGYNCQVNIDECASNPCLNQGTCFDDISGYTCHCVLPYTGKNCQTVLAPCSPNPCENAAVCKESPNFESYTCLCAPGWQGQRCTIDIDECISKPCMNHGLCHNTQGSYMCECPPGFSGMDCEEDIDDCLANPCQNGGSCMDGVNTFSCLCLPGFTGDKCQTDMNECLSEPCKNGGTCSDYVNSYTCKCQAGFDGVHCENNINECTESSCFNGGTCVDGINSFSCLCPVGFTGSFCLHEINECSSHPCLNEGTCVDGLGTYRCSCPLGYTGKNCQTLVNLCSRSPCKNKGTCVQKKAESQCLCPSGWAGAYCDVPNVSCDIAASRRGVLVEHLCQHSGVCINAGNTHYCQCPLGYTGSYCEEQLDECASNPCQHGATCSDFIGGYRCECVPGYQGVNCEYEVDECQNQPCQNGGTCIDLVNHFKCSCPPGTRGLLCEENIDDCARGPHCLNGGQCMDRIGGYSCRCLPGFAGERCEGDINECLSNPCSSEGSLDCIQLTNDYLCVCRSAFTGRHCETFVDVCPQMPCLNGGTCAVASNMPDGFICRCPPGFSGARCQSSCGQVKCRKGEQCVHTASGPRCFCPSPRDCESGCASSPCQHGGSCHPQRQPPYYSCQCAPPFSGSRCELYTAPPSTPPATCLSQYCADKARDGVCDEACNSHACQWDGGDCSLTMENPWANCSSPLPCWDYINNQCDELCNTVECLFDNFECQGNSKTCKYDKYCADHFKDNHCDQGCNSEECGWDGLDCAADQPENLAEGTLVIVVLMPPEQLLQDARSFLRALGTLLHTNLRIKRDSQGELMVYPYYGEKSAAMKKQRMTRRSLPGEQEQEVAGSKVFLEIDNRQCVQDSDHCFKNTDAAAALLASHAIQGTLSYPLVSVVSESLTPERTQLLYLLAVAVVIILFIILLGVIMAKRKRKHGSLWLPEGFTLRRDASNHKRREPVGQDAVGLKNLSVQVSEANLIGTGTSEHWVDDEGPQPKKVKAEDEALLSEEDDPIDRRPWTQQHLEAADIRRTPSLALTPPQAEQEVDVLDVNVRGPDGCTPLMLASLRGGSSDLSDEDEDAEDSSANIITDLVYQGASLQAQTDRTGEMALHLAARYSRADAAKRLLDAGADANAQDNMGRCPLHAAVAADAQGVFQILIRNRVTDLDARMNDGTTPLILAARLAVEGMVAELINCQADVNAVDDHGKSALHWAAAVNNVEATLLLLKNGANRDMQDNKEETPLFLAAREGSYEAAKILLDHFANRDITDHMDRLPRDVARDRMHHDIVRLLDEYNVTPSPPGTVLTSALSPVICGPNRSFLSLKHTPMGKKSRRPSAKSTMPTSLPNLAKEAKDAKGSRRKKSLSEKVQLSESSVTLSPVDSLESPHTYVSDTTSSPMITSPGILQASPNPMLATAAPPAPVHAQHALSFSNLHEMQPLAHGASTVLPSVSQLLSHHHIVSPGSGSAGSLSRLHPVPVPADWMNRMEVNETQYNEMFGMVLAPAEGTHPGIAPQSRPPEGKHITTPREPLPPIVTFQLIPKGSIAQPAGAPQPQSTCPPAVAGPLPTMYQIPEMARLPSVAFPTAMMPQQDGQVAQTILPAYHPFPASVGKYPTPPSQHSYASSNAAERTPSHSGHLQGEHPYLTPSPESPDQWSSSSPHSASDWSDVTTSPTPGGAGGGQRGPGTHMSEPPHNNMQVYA

[6] = target: Pro-neuregulin-1, membrane-bound isoform (Homo sapiens) (UniProt Q02297); test: small molecules binding neuregulin-1 protein – biochemical, small-molecule microarray, fluorescence 635/667, psychiatric disease protein project, primary screen (AID 1075); conditions: NRG1 binding, 635 nm fluorescence, higher = more signal;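 note: score combines 667 nm spot fluorescence with signal to noise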
Chain of Pro-neuregulin-1, membrane-bound isoform (Homo sapiens) (Q02297 whole entry, looked up, the tested form may be a part, canonical isoform): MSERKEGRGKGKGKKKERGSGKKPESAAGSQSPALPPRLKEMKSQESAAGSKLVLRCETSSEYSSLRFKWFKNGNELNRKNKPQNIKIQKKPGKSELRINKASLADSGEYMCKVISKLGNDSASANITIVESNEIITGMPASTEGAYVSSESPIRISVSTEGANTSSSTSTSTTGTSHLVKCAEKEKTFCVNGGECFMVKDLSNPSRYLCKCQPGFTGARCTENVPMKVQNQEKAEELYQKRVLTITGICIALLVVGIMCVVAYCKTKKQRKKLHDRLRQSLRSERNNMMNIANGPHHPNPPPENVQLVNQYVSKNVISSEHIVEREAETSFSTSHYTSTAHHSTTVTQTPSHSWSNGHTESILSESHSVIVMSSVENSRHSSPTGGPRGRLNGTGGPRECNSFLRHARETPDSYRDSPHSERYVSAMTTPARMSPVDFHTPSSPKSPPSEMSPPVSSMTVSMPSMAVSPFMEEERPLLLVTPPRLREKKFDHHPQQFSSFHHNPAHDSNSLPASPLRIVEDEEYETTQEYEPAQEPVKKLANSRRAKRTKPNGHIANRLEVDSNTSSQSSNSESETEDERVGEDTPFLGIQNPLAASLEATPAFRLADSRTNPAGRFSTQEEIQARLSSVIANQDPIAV

[7] = tested on: Neuregulin-1 EGF-like domain; test: small molecules binding NRG1 EGF domain – biochemical, small-molecule microarray, 635 nm fluorescence, primary screen (AID 1081); conditions: higher = more signal;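 note: binding of the protein to compounds printed on small-molecule microarray slides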
[8] = FRG1 expression reporter modulators in myotubes – cell-based, C2C12 myotubes, firefly/Renilla luciferase, luminescence, FRG1 inhibition for FSHD, primary screen (AID 1084); conditions: FRG1 promoter luciferase, higher = more signal, called active from +8 up or from −8 down
[9] = small molecules captured by biotinylated probe aFST – biochemical, small-molecule microarray, fluorescence 635/667, stem cell growth factor project, primary screen (AID 1086); conditions: higher = more signal;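 note: score merges 667 nm fluorescence with signal-to-noise of each printed compound spot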
[10] = binders of probe aHhip on microarray, primary screen, stem cell growth factor project, biochemical, small-molecule microarray, fluorescence 635/667 (AID 1087); conditions: higher = more signal;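 note: score merges spot fluorescence at 667nm with spot signal to noise ratio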
[11] = tested on: PRMT1 (protein arginine N-methyltransferase 1); test: small molecules binding arginine methyltransferase PRMT1 – biochemical, small-molecule microarray, 635 nm fluorescence, primary screen (AID 1088); conditions: higher = more signal;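 note: binding of Prmt1 protein to compounds spotted on small-molecule microarray slides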
[12] = growth effects on S. cerevisiae YJM789 – YJM789 clinical isolate, OD600, 24 h, basal, primary screen (AID 1089); conditions: higher = more signal, called active from +8 up or from −8 down;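 note: growth of clinical yeast isolate S. cerevisiae YJM 789 seeded 1000 cells per well; test concentration not given here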
[13] = S. pombe growth modifiers, basal conditions – strain 972, OD600, 24 h, no modulator, primary screen (AID 1090);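 note: basal condition with compound alone and no growth modifier present; test concentration not given here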; conditions: S. pombe 972 growth, higher = more signal, called active from +8 up or from −8 down
[14] = budding yeast growth modifiers under rapamycin – strain BY4716, OD600, 96 h, primary screen (AID 1091); note: test concentration not given here; conditions: S. cerevisiae BY4716 + rapamycin, higher = more signal, called active from +8 up or from −8 down
[15] = target: Torsin-1A-interacting protein 2 (Homo sapiens) (UniProt Q8NFQ8); test: small molecules binding lysate-expressed LULL1 – cell lysate, human LULL1 lysate, 635/667 nm fluorescence, primary screen (AID 1092); conditions: small-molecule microarray, hLULL1 lysate binding, 635 nm fluorescence; higher = more signal;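 note: probe is lysate of COS7 cells overexpressing human LULL1; score merges per-feature 667 nm fluorescence with signal-to-noise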
Chain of Torsin-1A-interacting protein 2 (Homo sapiens) (Q8NFQ8 whole entry, looked up): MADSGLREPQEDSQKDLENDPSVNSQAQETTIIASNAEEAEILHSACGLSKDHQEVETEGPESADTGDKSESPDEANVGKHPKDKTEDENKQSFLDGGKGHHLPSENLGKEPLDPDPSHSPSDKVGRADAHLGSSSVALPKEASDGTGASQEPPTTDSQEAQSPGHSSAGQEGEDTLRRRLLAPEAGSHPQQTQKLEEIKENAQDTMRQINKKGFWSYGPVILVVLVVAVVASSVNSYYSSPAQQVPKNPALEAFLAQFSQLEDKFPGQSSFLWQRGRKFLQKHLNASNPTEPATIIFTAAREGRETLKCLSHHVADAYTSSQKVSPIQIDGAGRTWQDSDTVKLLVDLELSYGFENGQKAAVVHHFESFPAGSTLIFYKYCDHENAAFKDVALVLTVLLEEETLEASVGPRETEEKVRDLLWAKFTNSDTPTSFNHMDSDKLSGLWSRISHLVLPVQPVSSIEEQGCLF

[16] = optical density change of DRC41 E. coli – strain DRC41, OD650, 24 h, E. coli filamentation project, primary screen (AID 1093);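 note: MC1000 strain lacking acrAB efflux and sulA so SOS filamentation is blocked; test concentration not given here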; conditions: E. coli DRC41 growth, higher = more signal, called active from +8 up or from −8 down
[17] = probe aLefty2 binding to arrayed compounds – biochemical, biotinylated probe, 635/667 nm fluorescence, primary screen (AID 1094); conditions: small-molecule microarray, higher = more signal;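 note: score merges spot fluorescence near 667 nm with spot signal-to-noise ratio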
[18] = tested on: Noggin (protein binding on small-molecule microarray); test: small molecules binding Noggin protein – biochemical, 635/667 nm fluorescence, primary screen (AID 1095); conditions: 635 nm fluorescence, higher = more signal;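 note: score merges 667 nm feature fluorescence with signal to noise over triplicate slides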
[19] = target: Neurogenic locus notch homolog protein 3 (Homo sapiens) (UniProt Q9UM47); test: small molecules binding NOTCH3 protein – biochemical, 635/667 nm fluorescence, primary screen (AID 1096); conditions: small-molecule microarray, 635 nm fluorescence, higher = more signal
[20] = probe aEGFR binding to arrayed compounds – biochemical, biotinylated probe, 635/667 nm fluorescence, primary screen (AID 1097); conditions: small-molecule microarray, higher = more signal;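 note: probe is a biotinylated anti-EGFR antibody binding compounds printed on slides; score combines fluorescence near 667 nm and signal to noise of each spot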

Row | SMILES | composite z-score [1] | composite z-score [2] | composite z-score [3] | composite z-score [4] | composite z-score [5] | composite z-score [6] | composite z-score [7] | z-score [8] | composite z-score [9] | composite z-score [10] | composite z-score [11] | z-score [12] | z-score [13] | z-score [14] | composite z-score [15] | z-score [16] | composite z-score [17] | composite z-score [18] | composite z-score [19] | composite z-score [20]
1 | COCCCNC(=O)[C@]1(CCS(=O)(=O)c2ccccc2)N=C(c2ccc(OCCCO)cc2)O[C@@H]1c1ccccc1 | -0.0225 | 1.05 | 0.124 | 0.786 | 1.57 | 2.12 | 1.22 | -1.91 (inactive) | 1.26 | -0.166 | 1.54 | -0.575 (inactive) | 0.127 (inactive) | 0.0389 (inactive) | 3.74 | 0.697 (inactive) | 0.255 | 0.712 | 1.11 | 0.141
2 | C=C(COC)C(=O)CC[C@H](OC(=O)c1ccccc1-c1ccccc1C(=O)O)c1ccc(CO)o1 | -0.326 | -0.192 | -0.128 | 0.738 | -0.532 | 0.844 | 1.33 | -0.362 (inactive) | -0.118 | -0.0618 | 1.56 | -1.91 (inactive) | 0.436 (inactive) | 0.526 (inactive) | 1.37 | 0.229 (inactive) | -0.216 | 0.757 | 0.391 | -0.17
3 | O=C(O)[C@@]1(Cc2ccccc2)COC(c2ccc(OCCCO)cc2)=N1 | 0.805 | -0.24 | -0.0886 | -0.24 | -0.287 | 1.19 | 1.2 | 0.809 (inactive) | 0.519 | -0.0994 | -0.269 | 0.661 (inactive) | 1.01 (inactive) | 1.3 (inactive) | 2.64 | 0.598 (inactive) | -0.0915 | -0.66 | -0.776 | -0.229
4 | Cc1ccc(F)cc1S(=O)(=O)N[C@@H]1CCN(C(=O)c2ccc(OC(C)C)cc2)C1 | -0.473 | -0.414 | -0.131 | 0.859 | 0.957 | -0.129 | 0.602 | -3.78 (inactive) | 0.475 | -0.258 | 0.981 | -0.654 (inactive) | -0.709 (inactive) | -0.966 (inactive) | 1.03 | 0.845 (inactive) | 0.0563 | 0.805 | 1.13 | 0.0225
5 | C=CCOC(=O)[C@@H]1[C@H]2C(=O)O[C@H](c3ccccc3)[C@H](c3ccccc3)N2[C@H](c2ccc(OCCOC(=O)[C@@H]3C[C@@H]4C(=O)N5CCC[C@H]5C(=O)N4[C@@H]3c3cccc(OCCO)c3)cc2)[C@@]12C(=O)Nc1ccc(I)cc12 | -0.396 | 0.313 | -0.0927 | 0.0951 | 0.115 | 0.311 | 1.17 | 0.184 (inactive) | 0.252 | -0.236 | 1.55 | 0.581 (inactive) | 1.05 (inactive) | 2.18 (inactive) | 2.49 | 0.949 (inactive) | -0.0756 | 1.9 | 1.11 | -0.0387
6 | C=CCC(OC(C)=O)[C@@H]1[C@@H](N(Cc2ccc(-c3cccc(C(F)(F)F)c3)o2)C(=O)c2cccc3ccccc23)c2cc(OCCCO)ccc2N1C(=O)c1ccc(-c2ccccc2)cc1 (stereo not given in full) | -0.188 | 0.0536 | -0.12 | -0.212 | -0.628 | 0.0252 | -0.908 | -0.579 (inactive) | 0.123 | 0.0749 | -0.496 | 0.0476 (inactive) | 0.0758 (inactive) | -0.0038 (inactive) | -0.94 | -0.993 (inactive) | -0.0785 | 1.06 | -0.358 | -0.099
7 | C=CCOc1ccc([C@@H]2CC=C(C(=O)OCC)[C@H](c3cccc(Br)c3)N2S(=O)(=O)c2ccc(C)cc2)cc1 | 0.474 | -0.229 | -0.0901 | -0.0763 | -0.672 | 0.866 | 0.0455 | -4.03 (inactive) | 0.176 | -0.3 | -0.227 | -2.1 (inactive) | -0.493 (inactive) | 0.196 (inactive) | 0.652 | -0.372 (inactive) | 0.049 | -0.351 | -0.32 | -0.0456
8 | CC(C)C[C@@H]1NC(=O)[C@@H]2C[C@H](C(=O)NCCCC[N+](C)(C)C)[C@H](c3cccc(OCCO)c3)N2C1=O | 0.157 | 1.09 | -0.0784 | -0.0155 | -0.884 | 1.05 | 1.12 | 0.14 (inactive) | 0.496 | 0.595 | 1.31 | 1.14 (inactive) | 0.936 (inactive) | -0.567 (inactive) | 0.622 | -0.329 (inactive) | -0.0123 | 1.84 | 1.04 | -0.0069
9 | CCCNC(=O)[C@@H]1c2ccccc2C(=O)N(CC23CC4CC(CC(C4)C2)C3)[C@H]1c1ccc(CO)cc1 | -0.371 | -0.101 | -0.0588 | 0.618 | 1.56 | 1.3 | 1.26 | -2.41 (inactive) | 1.3 | 0.0373 | 1.44 | -0.449 (inactive) | -1.63 (inactive) | 0.835 (inactive) | 2.79 | -0.693 (inactive) | 0.267 | 0.406 | 1.1 | 0.167
